Screens: PubChem, National Center for Advancing Translational Sciences (NCATS)
BLM helicase inh – Bloom syndrome helicase (human) inhibition; AID 2528; 350,000 tested, 0.2% active; recombinant BLM DNA unwinding, fluorescence dequenching; P54132; Potency, µM (top dose mostly 56.1 µM), without a hit: top-dose activity change, negative = inhibition, most hits filed as inhibitors;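 note: plate controls were vehicle for no effect and no enzyme for full effect; nearly all actives have a fitted effect of over 35% in size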
RECQ1 inh-1 – RECQ1 (human) helicase inhibition. P46063. RECQ1 DNA unwinding, red fluorescence kinetic read. Potency, µM (highest dose often 57.3 µM), inactives show top-dose activity, negative = inhibition, usual class: inhibitors. 240,000 tested, 0.54% active. AID 2549;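 note: plate controls were vehicle for no effect and no enzyme for full effect; nearly all actives have a fitted effect of over 30% in size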
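50 nM RECQ1T1 preincubated 15 min with compound in Tris pH 8.0 buffer with MgCl2, DTT, Tween-20 and 2.5 ug/ml poly(dI-dC); started with 200 nM TAMRA/BHQ-2 forked duplex and 2 mM ATP. Unwinding read as fluorescence (525/598 nm), two reads 2 h apart.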
KAT2A inh – inhibitors of human GCN5L2 histone acetyltransferase. Q92830. GCN5L2 HAT assay, ThioGlo1 CoA-SH fluorescence. Potency, µM (top dose mostly 58.9 µM), for the others: at the highest dose activity change, negative = inhibition, actives largely listed as inhibitors. 390,000 tested, 0.21% active; note: % is set by controls: 0 for no effect and ±100 for the full control effect
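GCN5L2 (20nM final) in 50mM HEPES, 0.1mM EDTA pH 7.5, 0.01% Tween-20 was preincubated 15 min at room temperature with compound, then given ThioGlo1 (50uM), H3(1-25) peptide (75uM) and acetyl-CoA (70uM); CoA-thiol fluorescence (Ex340/Em540) was read at 0 and 20 min.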
ERG Ets-DNA blk – ERG Ets/DNA interaction inhibition | P11308 | fluorescence polarization, His-ERG Ets domain / labelled DNA | Potency, µM (titrated, usually from 76.9 µM), without a hit: top-dose FP activity, negative = inhibition, actives largely listed as inhibitors | 370,000 tested, 0.028% active | AID 624246; active = well fitted inhibition curve with a large enough effect in the polarisation, with a control signal flat; inconclusive = small, poorly fitted or top-dose-only effect, or effect the other way, or a change in a side signal; inactive = no such curve, though single readings can be large or run the other way; the % refers to the polarisation;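 note: polarization taken with two DNA probes labelled with fluorescein and Texas red; % of control where 0% means no effect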
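His-tagged ERG Ets domain (1 uM in the protein solution; 300mM KCl, 50mM Tris-HCl, 1mM EDTA, 1mM DTT, pH 7.5) received compound, then a probe mix of 5 nM fluorescein-DNA and 100nM Texas-615-DNA. Fluorescence polarization was read for both dyes.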
APE1 inh-1 – blocks human APE1 abasic DNA cleavage. 350,000 tested, 0.35% active. recombinant APE1, TAMRA/BHQ-2 abasic DNA cleavage fluorescence. P27695. Potency, µM (doses to about 65.8 µM), without a hit: top-dose activity change, negative = inhibition, most hits filed as inhibitors. AID 2517;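 note: plate controls were vehicle for no effect and reference inhibitor for full effect; nearly all actives have a fitted effect of over 55% in size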
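Step 1: APE1 (0.75 nM) with compound, 15 min RT. Step 2: add 50 nM fluorophore/quencher THF duplex. Step 3: three fluorescence reads 60 s apart (525/598 nm); read 3 minus read 1 = reaction progress.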
WRN inhibitor – inhibitors of human WRN helicase | Potency, µM (doses to about 114 µM), without a hit: at the top dose activity change, negative = inhibition, usual class: inhibitors | AID 651768 | WRN helicase unwinding, fluorescent forked duplex, kinetic | 360,000 tested, 0.46% active | Q14191; note: % is set by controls: 0 for no effect and ±100 for the full control effect; nearly all actives have a fitted effect of over 55% in size
Target sequence (Q14191 whole entry, looked up): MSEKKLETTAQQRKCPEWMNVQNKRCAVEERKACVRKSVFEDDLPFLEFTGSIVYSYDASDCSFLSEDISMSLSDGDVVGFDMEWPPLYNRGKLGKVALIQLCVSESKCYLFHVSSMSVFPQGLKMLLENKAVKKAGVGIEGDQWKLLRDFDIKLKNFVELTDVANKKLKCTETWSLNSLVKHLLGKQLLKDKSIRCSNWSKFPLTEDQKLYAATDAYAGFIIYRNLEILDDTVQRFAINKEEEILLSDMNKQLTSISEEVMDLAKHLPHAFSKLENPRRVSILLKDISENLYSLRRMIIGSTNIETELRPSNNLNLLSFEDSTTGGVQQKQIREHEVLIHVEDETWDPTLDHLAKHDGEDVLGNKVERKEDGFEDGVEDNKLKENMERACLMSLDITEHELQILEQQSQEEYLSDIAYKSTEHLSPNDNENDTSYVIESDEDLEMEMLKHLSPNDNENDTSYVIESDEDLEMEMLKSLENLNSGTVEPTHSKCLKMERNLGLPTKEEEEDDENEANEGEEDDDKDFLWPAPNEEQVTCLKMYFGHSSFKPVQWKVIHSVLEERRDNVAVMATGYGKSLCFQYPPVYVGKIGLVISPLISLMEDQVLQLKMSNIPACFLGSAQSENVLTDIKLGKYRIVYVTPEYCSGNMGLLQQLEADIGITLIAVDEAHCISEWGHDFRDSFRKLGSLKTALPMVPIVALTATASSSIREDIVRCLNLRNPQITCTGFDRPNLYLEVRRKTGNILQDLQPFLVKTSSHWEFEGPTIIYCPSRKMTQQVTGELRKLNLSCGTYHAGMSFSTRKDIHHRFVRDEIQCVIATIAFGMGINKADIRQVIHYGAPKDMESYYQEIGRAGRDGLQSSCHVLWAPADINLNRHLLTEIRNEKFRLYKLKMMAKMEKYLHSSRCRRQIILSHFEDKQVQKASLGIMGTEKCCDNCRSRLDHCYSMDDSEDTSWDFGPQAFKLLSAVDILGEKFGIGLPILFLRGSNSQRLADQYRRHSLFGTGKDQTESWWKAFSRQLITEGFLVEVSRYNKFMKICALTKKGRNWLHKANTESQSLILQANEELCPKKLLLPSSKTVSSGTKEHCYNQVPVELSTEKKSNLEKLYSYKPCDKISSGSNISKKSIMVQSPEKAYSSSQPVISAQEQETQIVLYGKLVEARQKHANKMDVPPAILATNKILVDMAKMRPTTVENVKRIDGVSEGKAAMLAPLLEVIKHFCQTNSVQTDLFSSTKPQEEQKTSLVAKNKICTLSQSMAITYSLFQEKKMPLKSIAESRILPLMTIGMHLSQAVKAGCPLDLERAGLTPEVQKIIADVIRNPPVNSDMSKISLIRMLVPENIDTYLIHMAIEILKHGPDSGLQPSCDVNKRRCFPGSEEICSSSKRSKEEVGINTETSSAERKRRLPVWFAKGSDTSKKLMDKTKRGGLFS
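Screening of the MLSMR collection measured strand separation of a quenched forked DNA duplex (100 nM) by 20 nM WRN with 2 mM ATP, all final. Compounds were preincubated with enzyme 15 min at room temperature.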
APE1 dye cs – counter-screen for APE1 inhibitors: DNA dye displacement; shares compounds with APE1 inh-1; DNA fluorescent dye displacement counterscreen, fluorescence; Potency, µM (series often up to 28.5 µM), inactives show at the top dose activity change, negative = inhibition, hits mostly inhibitors; 480 tested, 7% active;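 note: loss of thiazole orange fluorescence as the dye is displaced from duplex DNA; 0% = ThO with dsDNA and no compound and -100% = ThO without dsDNA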
Endo IV inh – blocks E. coli endonuclease IV DNA cleavage. Potency, µM (top dose mostly 27.1 µM), for the others: top-dose activity change, negative = inhibition, usual class: inhibitors. E. coli Endo IV, fluorogenic AP-site DNA cleavage. shares compounds with APE1 inh-1. 560 tested, 4% active. AID 2565;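 note: plate controls were uninhibited enzyme wells for no effect and no enzyme buffer wells for full effect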
APE1 inh-2 – APE1 (human) endonuclease inhibition, confirmation; shares compounds with APE1 inh-1; purified APE1, fluorogenic abasic-site DNA cleavage; Potency, µM (highest dose often 57.1 µM), without a hit: at the top dose activity change, negative = inhibition, hits mostly inhibitors; 750 tested, 44% active; note: % is set by controls: 0 for no effect and ±100 for the full control effect; nearly all actives have a fitted effect of over 30% in size
APE1 FP – displaces DNA from human APE1 in FP assay; shares compounds with APE1 inh-1; APE1 binding to TAMRA-labelled double-stranded DNA, fluorescence polarization displacement; Potency, µM (top dose mostly 28.5 µM), without a hit: at the highest dose activity, negative = inhibition, most hits filed as inhibitors; 480 tested, 7% active; AID 2573; note: % is set by controls: 0 for no effect and ±100 for the full control effect
RECQ1 conf – confirmation of human RECQ1 helicase inhibitors | 610 tested, 28% active | RECQ1 helicase DNA unwinding, fluorescence | Potency, µM (top dose mostly 229 µM), for inactives: at the highest dose activity change, negative = inhibition, usual class: inhibitors | shares compounds with RECQ1 inh-1 | AID 2708; note: % is set by controls: 0 for no effect and ±100 for the full control effect; nearly all actives have a fitted effect of over 45% in size
ADP FP counter – counter-screen for RECQ1 inhibitors: ADP displacement; shares compounds with RECQ1 inh-1; ADP fluorescence polarization displacement counterscreen; Potency, µM (titrated, usually from 228 µM), for inactives: top-dose activity change, negative = inhibition, hits mostly inhibitors; 530 tested, 27% active; AID 2711; note: % is set by controls: 0 for no effect and ±100 for the full control effect; nearly all actives have a fitted effect of over 45% in size
RECQ1 inh-2 – confirmation of human RECQ1 helicase inhibitors; shares compounds with RECQ1 inh-1; recombinant RECQ1 DNA unwinding, red fluorescence; Potency, µM (highest dose often 119 µM), for inactives: at the highest dose activity, negative = inhibition, hits mostly inhibitors; 1,100 tested, 15% active; AID 504841; note: % is set by controls: 0 for no effect and ±100 for the full control effect; nearly all actives have a fitted effect of over 50% in size
* marks the source's active call; other numbers are inactive results; i = inactive; ? = inconclusive; nt = no result shown; [ ] = another dose, or the depositor's remark. Only some compounds are listed: those with a hit (about 0.88% of all), similar ones and a draw of the others. Unless noted, calls come from the whole dose curve; as a rule, active = well fitted curve in the direction sought with a large enough effect; inconclusive = small, poorly fitted or top-dose-only effect, or another doubt; inactive = no such curve, though single readings can be large; an effect the other way counts as inactive or inconclusive. Potency is the fitted concentration of half-maximal effect.

SMILES	BLM helicase inh	RECQ1 inh-1	KAT2A inh	ERG Ets-DNA blk	APE1 inh-1	WRN inhibitor	APE1 dye cs	Endo IV inh	APE1 inh-2	APE1 FP	RECQ1 conf	ADP FP counter	RECQ1 inh-2
C=CCSC1=N/C(=C\c2ccc(C(=O)O)cc2)C(=O)S1	2%	i	-2%	13%	-3%	5%	nt	nt	?	nt	nt	nt	nt
NC(=O)c1ccc(-n2nnnc2SCC(=O)c2ccc(O)c(O)c2)cc1	-22%	8.9µM*	-14%	-4%	4µM*	35µM*	-4%	128%	11µM*	-1%	nt	nt	?
CC(C)(C)c1ccc(N2C[C@@H](COc3ccc(C(=O)O)cc3)CC2=O)cc1	2%	6%	0%	nt	-1%	nt	nt	nt	nt	nt	nt	nt	nt
O=C(O)c1cc2cc(F)ccc2[nH]1	-2%	1%	-2%	-16%	-3%	3%	nt	nt	?	nt	nt	nt	nt
CCOC(=O)c1cc(-c2ccc(OC)cc2)nn1-c1ccccc1C(=O)O	-18%	7.9µM*	-29%	1%	2.5µM*	-16%	nt	nt	40µM*	nt	?	49%[91.9 µM]	?
Cc1ccc(N=C2NC(=O)/C(=C/C=C/c3ccco3)S2)cc1	16µM*	18µM*	-7%	12%	18µM*	35µM*	13µM*	?	?	-1%	?	nt	?
COc1cc(O)c2c(c1)oc(=O)c1c3cc(O)c(O)cc3oc21	13µM*	2.5µM*	?	nt	1.8µM*	nt	8.9µM*	87%[57.1 µM]	4.5µM*	1%[57.1 µM]	14µM*	45µM*	2.2µM*
O=C1C=C(O)C(n2cncn2)C(c2ccc3c(c2)OCO3)C1 (centres undefined)	-6%	?	-12%	-6%	-8%	-2%	nt	nt	nt	nt	nt	nt	-20%
Cc1cccc(/C=C/C(=O)c2cc(Br)ccc(=O)c2O)c1	-17%	?	?	6%	-12%	?	nt	nt	nt	nt	nt	nt	?
COc1ccc(-c2nn(C)c3sc(C(=O)NCc4ccco4)cc23)cc1OC	0%	-18%	-8%	-10%	5%	-17%	nt	nt	nt	nt	nt	nt	nt
